Screens from PubChem.
The list is not random: actives were taken first. Their share in the collection is about 0.2%.
Bcl-B Bim block: human Bim-Bcl-B interaction inhibition | AID 951 | Q9HD36 | 190,000 compounds, 0.073% hits | bead-based flow cytometry, Bim peptide-Bcl-B binding | inhibition, % at 10 µM;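 also: 0% = tracer peptide without compound and 100% = reference inhibitor peptide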
Target sequence (Q9HD36 whole entry, looked up): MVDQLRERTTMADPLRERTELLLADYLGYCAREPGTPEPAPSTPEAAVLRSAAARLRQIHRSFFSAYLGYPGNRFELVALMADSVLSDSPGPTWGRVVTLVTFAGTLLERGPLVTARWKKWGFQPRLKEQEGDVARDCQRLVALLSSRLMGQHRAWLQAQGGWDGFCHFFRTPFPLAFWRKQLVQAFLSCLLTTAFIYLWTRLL
Bim-Bcl-2: inhibitors of Bim-Bcl-2 interaction, human; P10415; Bead-based flow cytometry, Bim peptide-Bcl-2 binding; inhibition, % at 10 µM; 190,000 compounds, 0.06% hits; in the data active = inhibition above about 40%;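 also: 0% = no compound wells with probe peptide and 100% = reference peptide inhibitor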
Bim-Bcl-W: human Bim-Bcl-W interaction inhibition. Q92843. bead-based flow cytometry, Bim peptide-Bcl-W binding. inhibition, % at 10 µM. 190,000 compounds, 0.02% hits. AID 952;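 also: 0% = bound tracer without compound and 100% = peptide blocker; higher means less fluorescent Bim peptide bound to Bcl-W beads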
Target sequence (Q92843 whole entry, looked up): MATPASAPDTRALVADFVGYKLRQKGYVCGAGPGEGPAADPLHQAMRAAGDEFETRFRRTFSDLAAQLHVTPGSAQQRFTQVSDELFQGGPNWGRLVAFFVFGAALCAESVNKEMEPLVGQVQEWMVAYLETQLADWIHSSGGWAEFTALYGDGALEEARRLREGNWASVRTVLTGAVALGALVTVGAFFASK
Bim-Bfl-1: human Bim-Bfl-1 interaction inhibition. 190,000 compounds, 0.12% hits. inhibition, % at 10 µM. Q16548. Bead-based flow cytometry, Bim-Bfl-1 binding inhibition;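 also: 0% = wells without compound plus tracer and 100% = blocker peptide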
Target sequence (Q16548 whole entry, looked up): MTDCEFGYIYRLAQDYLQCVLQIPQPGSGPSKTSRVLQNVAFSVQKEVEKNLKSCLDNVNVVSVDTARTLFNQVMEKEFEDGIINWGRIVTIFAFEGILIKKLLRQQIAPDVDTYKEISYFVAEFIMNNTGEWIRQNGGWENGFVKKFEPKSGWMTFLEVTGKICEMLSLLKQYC
Bim-Bcl-XL: disrupts Bim peptide binding to human Bcl-XL | Q07817 | bead flow cytometry, fluorescence | inhibition, % at 10 µM | 190,000 compounds, 0.04% hits | AID 1007
An asterisk follows results filed as active; nt = no result shown. Rule as the data show it, unless noted: active = inhibition above about 40%.

SMILES | Bcl-B Bim block | Bim-Bcl-2 | Bim-Bcl-W | Bim-Bfl-1 | Bim-Bcl-XL
COc1ccccc1C(=O)N=Nc1c(O)[nH]c2ccc([N+](=O)[O-])cc12 | 24 | 17 | 27 | 9 | 44*
COC(=O)c1ccc(C(=O)OC)c(NC(=O)COC(=O)C2CCC(C(C)(C)C)CC2)c1 (stereo not given) | -5 | -9 | 0 | -10 | -13
CC(=O)NC1=C(NC2CCS(=O)(=O)C2)C(=O)c2ccccc2C1=O (stereo not given) | 6 | 6 | 14 | 41* | 2
CC1Cc2ccccc2N1C(=O)c1ccc(N2CCCC2)c([N+](=O)[O-])c1 (stereo not given) | 72* | 56* | 13 | 14 | 8
COc1cc(C2NC(=O)NC(c3ccccc3)=C2C(C)=O)cc([N+](=O)[O-])c1O (stereo not given) | -2 | -1 | 2 | -4 | -1
CCOC(=O)CN1C(=O)C(CC)Oc2ccc(Cl)cc21 (stereo not given) | -4 | -7 | 4 | -6 | -3
Cc1cc(N2CC(C(=O)O)CC2=O)ccc1Br (stereo not given) | -5 | -6 | 6 | -9 | -1
CC(NC(=O)OCc1ccccc1)C(=O)Oc1cc2oc(=O)cc(-c3ccccc3)c2cc1Cl (stereo not given) | -5 | -9 | -5 | -14 | -5
CC[n+]1c(/C=C/C=C/N(C(C)=O)c2ccccc2)sc2ccccc21 | 2 | nt | 43* | 9 | nt
COc1ccc(NC(=O)/C(Cl)=C(/Cl)S(=O)Cc2ccc(Cl)cc2)cn1 (stereo not given) | -11 | 7 | 3 | 40* | 0
O=C(CNC(=O)c1ccccc1)OCc1nc2ccccc2s1 | -11 | -7 | -4 | -14 | -9
Cc1cnnn1-c1ccc(C(=O)CCl)cc1 | 34 | 36 | 60* | 60* | 33
CC(=O)Nc1ccc(S(=O)(=O)N(C)CC(=O)Nc2ccccc2N2CCOCC2)cc1 | 1 | 0 | -1 | -1 | -1
O=C(NC1=C(Nc2ccc(Cl)cc2)C(=O)c2ccccc2C1=O)c1ccccc1 | -6 | 9 | 1 | 32 | -10
COc1ccc(N2C(=O)/C(=C/c3cccs3)NC2=S)cc1 | -28 | 2 | 4 | 45* | -7
CCn1c(C)c(/C=N/Nc2nc3ccccc3s2)c2ccccc21 | nt | 87* | 21 | nt | 23
O=C(O)CCCNc1cc(N2CCC3(CC2)OCCO3)c2noc3c2c1C(=O)c1ccccc1-3 | 5 | 23 | 37 | 42* | 26
S=C(NCCc1ccccc1)NCCc1ccccc1 | 24 | 22 | 29 | 44* | 39
CCC1=NNc2cccc3c(OC)ccc1c23 | 100* | 64* | 66* | 56* | 75*
O=C(Nc1nc2ccccc2[nH]1)C12CC3CC(CC(C3)C1)C2 | -5 | -6 | 3 | -7 | -4
O=C(OCc1cnc(Cl)s1)c1ccccc1Cl | -4 | -5 | -2 | -13 | -4
Cc1nc2ccc(NC(=O)N3CCCCC3)cc2nc1C | -7 | -4 | -7 | -5 | -8
C#CCOCCOCCOCCNc1nc(N2CCN(C(=O)[C@H]([C@@H](C)CC)n3cc([C@@H](N)CC(C)C)nn3)CC2)nc(N2CCN(C(=O)[C@H](Cc3cc4ccccc4[nH]3)n3cc([C@@H](N)Cc4ccc(O)cc4)nn3)CC2)n1 | 71* | 80* | -5 | 57* | 0
COc1ccc(N2CCN(S(=O)(=O)c3ccc4c(c3)CCCC4)CC2)c([N+](=O)[O-])c1 | -3 | -1 | -4 | -2 | -2
COc1ccc(-c2cc(-c3n[nH]c(=S)n3-c3cccc4ccccc34)[nH]n2)cc1 | -5 | -3 | -3 | -5 | -1
SMILES | Bcl-B Bim block | Bim-Bcl-2 | Bim-Bcl-W | Bim-Bfl-1 | Bim-Bcl-XL
CCNC(=O)N1c2ccc(OCC)cc2C(C)=CC1(C)C | 20 | 24 | 18 | 40* | 33
Cc1ccc(N2CCN(/N=C/C=C/c3ccccc3)CC2)cc1 | 10 | 10 | 12 | 16 | 17
O=C(COC(=O)c1cc[n+]([O-])cc1)Nc1ccccc1Sc1ccccc1 | 0 | 5 | 0 | -2 | -1
COc1ccc(NC(=S)NCC(c2cccnc2)N2CCOCC2)cc1 (stereo not given) | -6 | -4 | -4 | -7 | -8
CN(CCC#N)C(=O)COC(=O)c1cc(Cl)cc(Cl)c1N | -6 | -3 | -3 | -7 | -3
O=C1CN(C(=S)NC(=O)c2ccc(-c3ccccc3)cc2)CCN1 | -40 | 3 | 0 | 8 | -1
Cc1cc(N/C(=N/S(=O)(=O)c2cc(F)ccc2F)c2ccccc2)n(-c2ccccc2)n1 | 66* | 50* | 18 | 19 | 16
O=C(CNC(=O)c1ccc(S(=O)(=O)N2CCCC2)cc1)N/N=C/c1ccc(Cl)cc1Cl | 50* | 13 | 7 | 9 | 6
Cc1ccc(CNc2ccc3c(c2)OCO3)cc1 | -7 | 10 | 18 | 40* | 2
O=C(OCc1cnc(Cl)s1)c1cccc(Cl)c1Cl | 70* | 76* | 12 | 51* | 7
COc1ccc(C2CC(C(F)(F)F)n3ncc(C(=O)NCc4cccnc4)c3N2)cc1OC (stereo not given) | -1 | 1 | 3 | -1 | 4
CSc1ccccc1-c1nnc(-c2ccc(Cl)c(Cl)c2)o1 | -9 | -10 | 0 | -12 | -4
FC(F)(F)c1ccc(C2Nc3cccc4cccc(c34)N2)cc1 | 7 | 0 | -1 | 7 | 0
O=C(N/N=C/c1ccc(-c2ccccc2[N+](=O)[O-])o1)c1cncc(Br)c1 | 24 | 18 | 32 | 28 | 48*
O=C(CN1C(=O)NC2(CCCCC2)C1=O)NC1CCCc2ccccc21 (stereo not given) | -7 | -9 | -2 | -18 | -5
Cc1ccc(Nc2nc(CSc3nnc(-c4cccnc4)n3-c3ccccc3C)cs2)cc1 | 14 | 29 | 25 | 42* | 32
Cc1cc(Cl)c(OCCOCCN2CCC(C)CC2)c(Br)c1 | -5 | -2 | -3 | 0 | -4
CC(/C=C/C(=O)c1ccc(C)cc1)=C\c1ccccc1 | 23 | 33 | 27 | 47* | 48*
CC1N(C)c2cccc3cccc(c23)N1C | 2 | 12 | 29 | 43* | 9
CCCC1=[N+](CC)CCn2c(C)ccc21 | -11 | -12 | -1 | -8 | -4
O=C(c1cc(=O)c2ccccc2o1)N1CCN(c2cccc(Cl)c2)CC1 | 0 | -3 | 3 | -8 | 0
NC(=O)CSc1nnc(Cn2cnc3ccccc32)o1 | -2 | 10 | 36 | 65* | 16
CC(C)(C=O)C1=CC(=O)c2ccccc2C1=O | 15 | 2 | 9 | 49* | 2
Cc1ccc(OCc2nnc(NC(=O)c3ccco3)s2)cc1 | -6 | -10 | 5 | -10 | 0
COCCNC(=O)c1ccccc1NS(=O)(=O)c1ccc(Br)s1 | -5 | -2 | -3 | -5 | -6
COc1cc(/C=C2\CC/C(=C\c3cc(OC)c(O)c(OC)c3)C2=O)cc(OC)c1O | 18 | 37 | 43* | 50* | 25
O=C1c2ccccc2-c2onc3c(Oc4ccccc4)cc(O)c1c23 | -14 | 22 | 28 | 43* | 29
O=C(c1cc(=O)c2ccccc2o1)N1CCN(c2ccccc2F)CC1 | 52* | 66* | 58* | 58* | 37
